{"source": "the supplement of paper PMC12350171", "note": "Counter-ions that a name gives are not always drawn. Values without a mark were called inactive.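 The calls were made as follows: active = AUC significantly below DMSO controls by Student t-fit with adjusted P under 0.01; inactive = not significantly reduced.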"}
{"tested_on": "Haemophilus parainfluenzae", "test": "growth AUC normalised to DMSO control (fraction of control); higher = less growth inhibition, active = hit call of the paper", "conditions": "20 µM", "how_it_was_run": "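After two anaerobic passages, pathogens were added at a starting OD578 of 0.01 to pre-reduced mGAM plates holding compound at 20 μM with 1% DMSO; hemin and NAD were supplemented for Haemophilus parainfluenzae. Sealed with breathable membranes, plates were read at OD578 hourly for 24 h, in three biological replicates. The trapezoidal rule, applied up to the exponential-to-stationary transition, gave the growth-curve AUC, which was normalised to DMSO controls on the same plate.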"}
{"smiles": "C[C@]12CC[C@@H]3c4ccc(OS(=O)(=O)O)cc4CC[C@H]3[C@@H]1CCC2=O", "note": "[Estropipate piperazine salt]", "growth AUC normalised to DMSO control": 0.985}
{"smiles": "O=C1c2c(O)cccc2Cc2cccc(O)c21", "note": "[Anthralin]", "growth AUC normalised to DMSO control": 1.39}
{"smiles": "CN(C)CCOC(c1ccccc1)c1ccccc1", "note": "[Diphenhydramine hydrochloride]", "growth AUC normalised to DMSO control": 0.992}
{"smiles": "CC(Cc1cccc(C(F)(F)F)c1)NCCOC(=O)c1ccccc1", "note": "(centres undefined) [Benfluorex]", "growth AUC normalised to DMSO control": 0.93}
{"smiles": "Cc1cc2c(cc1S(N)(=O)=O)S(=O)(=O)CCC2", "note": "[Meticrane]", "growth AUC normalised to DMSO control": 1.04}
{"smiles": "CN1C(=O)CC(c2ccccc2)C1=O", "note": "(centres undefined) [Phensuximide]", "growth AUC normalised to DMSO control": 1.01}
{"smiles": "Cc1nnc(SCC2=C(C(=O)O)N3C(=O)[C@@H](NC(=O)Cn4cnnn4)[C@H]3SC2)s1", "note": "[Cefazolin sodium salt]", "growth AUC normalised to DMSO control": "0.0609 (active)"}
{"smiles": "CC(C)(C#N)c1cc(Cn2cncn2)cc(C(C)(C)C#N)c1", "note": "[Anastrozole]", "growth AUC normalised to DMSO control": 1.1}
{"smiles": "Cc1cc(-c2ccccc2)nnc1NCCN1CCOCC1", "note": "[Minaprine dihydrochloride]", "growth AUC normalised to DMSO control": 0.991}
{"smiles": "CCOC(=O)/C=C(C)/C=C/C=C(C)/C=C/c1c(C)cc(OC)c(C)c1C", "note": "[Etretinate]", "growth AUC normalised to DMSO control": 1.03}
{"smiles": "C[N+]1(CCCCC[N+]2(C)CCCC2)CCCC1", "note": "[Pentolinium bitartrate]", "growth AUC normalised to DMSO control": 0.96}
{"smiles": "CC[C@@]1(O)C(=O)OCc2c1cc1n(c2=O)Cc2cc3c(CN(C)C)c(O)ccc3nc2-1", "note": "[Topotecan]", "growth AUC normalised to DMSO control": 0.984}
{"smiles": "C=C[C@H]1CN2CC[C@H]1C[C@@H]2[C@@H](O)c1ccnc2ccc(OC)cc12", "note": "[Quinidine hydrochloride monohydrate]", "growth AUC normalised to DMSO control": 1.01}
{"smiles": "COCC(=O)Nc1c(I)c(C(=O)NCC(O)CO)c(I)c(C(=O)N(C)CC(O)CO)c1I", "note": "(centres undefined) [Iopromide]", "growth AUC normalised to DMSO control": 1.03}
{"smiles": "CC(c1cc2ccccc2s1)N(O)C(N)=O", "note": "(centres undefined) [Zileuton]", "growth AUC normalised to DMSO control": 0.909}
{"smiles": "Cc1cnc(C(=O)O)c[n+]1[O-]", "note": "[Acipimox]", "growth AUC normalised to DMSO control": 0.94}
{"smiles": "NS(=O)(=O)c1cc2c(cc1Cl)NCNS2(=O)=O", "note": "[Hydrochlorothiazide]", "growth AUC normalised to DMSO control": 0.967}
{"smiles": "COCCCOc1ccnc(C[S+]([O-])c2nc3ccccc3[nH]2)c1C", "note": "(centres undefined) [Rabeprazole sodium salt]", "growth AUC normalised to DMSO control": 0.985}
{"smiles": "CC(C)(C)NCC(O)c1ccc(O)c(CO)c1", "note": "(centres undefined) [Salbutamol]", "growth AUC normalised to DMSO control": 0.895}
{"smiles": "C=C1/C(=C\\C=C2/CCC[C@]3(C)[C@@H]([C@H](C)/C=C/[C@@H](O)C4CC4)CC[C@@H]23)C[C@@H](O)C[C@@H]1O", "note": "[Calcipotriene]", "growth AUC normalised to DMSO control": 0.836}
{"smiles": "Nc1nc(F)nc2c1ncn2[C@@H]1O[C@H](CO)[C@@H](O)[C@@H]1O", "note": "[Fludarabine]", "growth AUC normalised to DMSO control": 1.01}
{"smiles": "CC(C)NCC(O)COc1ccc(COCCOC(C)C)cc1", "note": "(centres undefined) [Bisoprolol hemifumarate]", "growth AUC normalised to DMSO control": 1.13}
{"smiles": "Nc1ccc(S(=O)(=O)Nc2ccnn2-c2ccccc2)cc1", "note": "[Sulfaphenazole]", "growth AUC normalised to DMSO control": 0.925}
{"smiles": "COCCCC/C(=N\\OCCN)c1ccc(C(F)(F)F)cc1", "note": "[Fluvoxamine maleate]", "growth AUC normalised to DMSO control": 0.981}
{"smiles": "CCc1cc(C(N)=S)ccn1", "note": "[Ethionamide]", "growth AUC normalised to DMSO control": 0.983}
{"smiles": "N=C(NCCCCCCNC(=N)NC(=N)Nc1ccc(Cl)cc1)NC(=N)Nc1ccc(Cl)cc1", "note": "[Chlorhexidine]", "growth AUC normalised to DMSO control": "0.139 (active)"}
{"smiles": "CC1(C)NC(=O)N(c2ccc([N+](=O)[O-])c(C(F)(F)F)c2)C1=O", "note": "[Nilutamide]", "growth AUC normalised to DMSO control": 0.977}
{"smiles": "COc1ccc(C(=O)NCc2ccc(OCCN(C)C)cc2)cc1OC", "note": "[Itopride]", "growth AUC normalised to DMSO control": 0.993}
{"smiles": "Nc1nc(=O)n([C@@H]2CS[C@H](CO)O2)cc1F", "note": "[(-) Emtricitabine]", "growth AUC normalised to DMSO control": 0.97}
{"smiles": "CC(C)NCC(O)c1ccc(NS(C)(=O)=O)cc1", "note": "(centres undefined) [Sotalol hydrochloride]", "growth AUC normalised to DMSO control": 1}
{"smiles": "NC(=O)c1ncn([C@@H]2O[C@H](CO)[C@@H](O)[C@H]2O)n1", "note": "[Ribavirin]", "growth AUC normalised to DMSO control": 1}
{"smiles": "C[N+](C)(C)CCOC(N)=O", "note": "[Carbachol chloride]", "growth AUC normalised to DMSO control": 1.09}
{"smiles": "COc1ccc(C(=O)c2ccccc2O)c(O)c1", "note": "[Dioxybenzone]", "growth AUC normalised to DMSO control": 0.992}
{"smiles": "CC12CC3CC(C)(C1)CC(N)(C3)C2", "note": "[Memantine hydrochloride]", "growth AUC normalised to DMSO control": 0.986}
{"smiles": "N=C(N)NC(=N)NCCc1ccccc1", "note": "[Phenformin hydrochloride]", "growth AUC normalised to DMSO control": 1.04}
{"smiles": "CCN(CC)CCNC(=O)COc1ccc(OC)cc1", "note": "[Mefexamide hydrochloride]", "growth AUC normalised to DMSO control": 0.985}
{"smiles": "CCn1cc(C(=O)O)c(=O)c2cc(F)c(N3CCNCC3)nc21", "note": "[Enoxacin]", "growth AUC normalised to DMSO control": "0.0701 (active)"}
{"smiles": "CCN(CC)CCOC(=O)c1ccc(N)cc1", "note": "[Procaine hydrochloride]", "growth AUC normalised to DMSO control": 1}
{"smiles": "NC1CCN(c2nc3c(cc2F)c(=O)c(C(=O)O)cn3-c2ccc(F)cc2F)C1", "note": "(centres undefined) [Tosufloxacin hydrochloride]", "growth AUC normalised to DMSO control": "0.0424 (active)"}
